Experimental data as given in PubChem BioAssay AID434958 (Southern Research Specialized Biocontainment Screening …, 2010).
Hit rate of the full screen: of about 1,200 compounds, about 400 (33%) were called active. How the calls were made is not given here. A selection follows. Measured potencies and affinities stand elsewhere.

test: mammalian cell cytotoxicity, dose response, cytotoxicity control (AID 434958); settings: cytotoxicity counter-screen; series mostly up to 40 µM;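 further: cells exposed to compound for 72 hours before readout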

| Structure (SMILES) | outcome |
| --- | --- |
| COc1ccccc1NC(=O)COc1ccc(CO)cc1Cl | inactive |
| COc1ccc(NC(=O)COC(=O)Cc2ccc(-c3ccccc3)cc2)c(OC)c1 | inactive |
| COc1cccc(C(=O)C2CCCN(Cc3ccccn3)C2)c1 (configuration not stated) | inactive |
| COc1ccc(OC)c2nc(-c3ccc4c(c3)OCO4)ccc12 | inactive |
| COc1ccc(-c2cc3cc(OC)c(OC)cc3c(C)n2)cc1 | inactive |
| CC(=O)c1c(OC(=O)c2cccc(Cl)c2)c2ccccc2n1C | inactive |
| CCOC(=O)c1ccc(N2CN(C3CCCCC3)CNC2=S)cc1 | inactive |
| N=C1C(c2nc3ccccc3[nH]2)=C(O)CN1c1ccc(F)cc1 | inactive |
| Cn1c2ccccc2c(=O)c2cc(C#CC3(O)CCCCC3)ccc21 | inactive |
| O=C(O)C1CC(=O)N(c2ccc(OCc3ccccc3Cl)cc2)C1 (configuration not stated) | inactive |
| CSc1ccccc1C(=O)Nc1cccc([N+](=O)[O-])c1C | inactive |
| Cc1nn(-c2ccccc2)c(N2CCCC2)c1/C=C1\N=C(c2ccc(F)cc2)OC1=O | inactive |
| Cc1cc(C)nc(SCC(=O)Nc2ccccc2[N+](=O)[O-])n1 | inactive |
| Cc1sc2nc(C(C)(C)C)oc(=O)c2c1C | inactive |
| CC/C(=N\NC(=O)c1ccc(-c2ccccc2)cc1)C12CC3CC(CC(C3)C1)C2 | inactive |
| CCCCOc1ccc(C(=O)Oc2cccnc2)cc1 | inactive |
| CN(C)S(=O)(=O)c1ccc(C(=O)OCC2CC2(Cl)Cl)cc1 (configuration not stated) | inactive |
| N/C(=N\c1nc2ccccc2o1)NC(=O)c1ccccc1Br | inactive |
| CCOC(=O)N1CCN(C(=O)CSc2nnc(COc3ccccc3)o2)CC1 | inactive |
| O=C1C(Cl)=C(N2CCCCC2)C(=O)N1c1ccccc1 | inactive |
| CCNC(=S)N/N=C1\C(=O)c2cccc3cccc1c23 | inactive |
| O=C(CSc1ncnc2c1cnn2-c1ccccc1)Nc1ccc2c(c1)OCO2 | inactive |
| Fc1ccc(-c2csc(NC(=S)Nc3ccccc3)n2)cc1 | inactive |
| O=C(CCC(=O)Nc1ccccc1)NNC(=O)c1ccco1 | inactive |

| Structure (SMILES) | outcome |
| --- | --- |
| Cc1ccccc1OCC(=O)Nc1ccccc1N1CCOCC1 | inactive |
| COc1cccc(NC(=O)C2CC2)c1 | inactive |
| Cc1ccc(C)c(NC(=O)c2cc(-c3cccnc3)nc3ccccc23)c1 | inactive |
| c1ccc(Nc2ncnc3c2oc2ccccc23)cc1 | inactive |
| C=CCNC(=S)NC(=O)c1csc([N+](=O)[O-])c1 | inactive |
| COC(=O)c1ccc(/C=N\NC(=O)c2ccc(C)cc2Cl)cc1 | inactive |
| CC1CCN(CCOc2ccc(OCc3ccccc3)cc2)CC1 | inactive |
| Cc1ccc(S(=O)(=O)NCCCCCC(=O)Nc2ccccn2)cc1 | inactive |
| Cn1c(O)c(/C=C2/C=CC=N2)c(=O)[nH]c1=O | inactive |
| COc1ccc(NC(=O)c2cc(C)nc3ccccc23)c(OC)c1 | inactive |
| Cc1cc(C)c(C)c(S(=O)(=O)N2C(=S)NC(=O)C2CC(C)C)c1C (configuration not stated) | inactive |
| CC(=O)c1ccc(OC(=O)N(c2ccccc2)c2ccccc2)cc1 | inactive |
| CN(C)C1=C(Cl)C(=O)N(c2ccc(Cl)c(Cl)c2)C1=O | inactive |
| CCCCOc1ccccc1NC(=O)c1ccco1 | inactive |
| O=c1c2c3n(c(=S)nc2[nH]n1-c1ccccc1)CCCCC3 | inactive |
| CCN(CC(=O)Nc1ccc2c(c1)OCCO2)C(=O)c1ccc([N+](=O)[O-])s1 | inactive |
| COc1ccc(NCC(=O)N/N=C/C(C)c2ccccc2)cc1 (configuration not stated) | inactive |
| Cc1cc(/C=N/NC(=O)CC#N)c(C)n1-c1ccc([N+](=O)[O-])cc1 | inactive |
| COc1ccc(N2C(=O)NC(=O)/C(=C\c3ccc([N+](=O)[O-])s3)C2=O)cc1 | inactive |
| CCCc1cc(C(=O)OCC(=O)N2CCN(c3ccc(OC)cc3)CC2)sc1C | inactive |
| COc1cc(C(=O)NNC(=O)c2cc(-c3ccccc3)n[nH]2)cc(OC)c1C | inactive |
| COc1ccc(C2c3c(C)nn(-c4ccccc4)c3NC(=O)N2c2ccccc2)cc1 (configuration not stated) | inactive |
| CCOC(=O)C1CSC(CC(=O)Nc2ccc(Cl)c(Cl)c2)C(=O)N1 (configuration not stated) | inactive |
| CCOC(=O)C1CCN(c2ccc(C(N)=O)cc2[N+](=O)[O-])CC1 | inactive |

| Structure (SMILES) | outcome |
| --- | --- |
| CCCCC(=O)NC(=S)Nc1ccc(NC(=O)C(C)C)c(OC)c1 | inactive |
| O=C1C(Cl)=C(N2CCCCCC2)C(=O)N1c1ccc(Br)cc1 | inactive |
| CCOCC(=O)Nc1cc(C(F)(F)F)ccc1Oc1cccc(Br)c1 | inactive |
| COc1cc(OC)c(C(=O)Nc2cccc3ccccc23)cc1OC | inactive |
| C/C(=N\OCC(=O)Nc1nc2ccccc2s1)c1ccccc1 | inactive |
| CCCCNC(=O)c1onc(CSc2ccc(OC)cc2)c1C(=O)O | inactive |
| COC(=O)c1c(NC(=O)C2c3ccccc3Oc3ccccc32)sc(C)c1C | inactive |
| COc1ccc(OC)c(NC(=O)c2ccccc2SC)c1 | inactive |
| COc1ccc(Cl)cc1NC(=O)C/C(C)=N/NC(=O)CC#N | inactive |
| O=C(CCSc1ccccc1)Nc1nc2c(s1)CCCC2 | inactive |
| CCOC(=O)C(=CNc1ccc2c(c1)c1ccccc1n2CC)C(=O)OCC | inactive |
| Cc1cc(C)cc(SCc2noc(C(=O)NC(C)C)c2C(=O)O)c1 | inactive |
| COc1ccccc1C(=O)Nc1ccc2c3c(cccc13)CC2 | inactive |
| CCOC(=O)CNC(=O)/C(=C\c1ccc(F)cc1)NC(=O)c1ccccc1 | inactive |
| CC(/C=N/NC(=O)c1cc(C(C)(C)C)[nH]n1)=C\c1ccccc1 | inactive |
| C/C(CC(=O)NCc1ccco1)=N\NC(=O)CC#N | inactive |
| COc1ccc(/C(O)=C/C(=O)C(=O)NNC(=O)C(O)(c2ccccc2)c2ccccc2)cc1 | inactive |
| CCOC(=O)c1cc(-c2ccccc2)sc1NC(=O)C(C)N1C(=O)NC(C)(c2ccc(Cl)cc2)C1=O (configuration not stated) | inactive |
| Cc1ccc(C)c(CSc2nnc(C)c(=O)n2N)c1 | inactive |
| O=C(/C=C/c1cc(Br)ccc1F)OCC(=O)N1CCCC1 | inactive |
| CCc1cc(C(=O)O)c(NC(=O)/C=C/c2ccc(OC)cc2)s1 | inactive |
| CC(C)Oc1ccc(N2CC(C(=O)Nc3ccccc3F)CC2=O)cc1 (configuration not stated) | inactive |
| CSc1nnc(-c2ccc(NC(N)=S)cc2)o1 | inactive |
| Cc1ccc(S(=O)(=O)N[C@H](C(=O)OCn2nnc3ccccc3c2=O)C(C)C)cc1 | inactive |

| Structure (SMILES) | outcome |
| --- | --- |
| O=C(CNC(=O)c1ccc(Br)cc1)NCC(=O)OCc1ccc(Cl)cc1 | inactive |
| O=C(CSC1CS(=O)(=O)c2cc([N+](=O)[O-])ccc21)NNC(=O)c1ccccc1 (configuration not stated) | inactive |
| O=C1O/C(=C/c2ccccc2)N=C1c1ccccc1 | inactive |
| NNC(=S)Nc1ccc(C(F)(F)F)cc1Cl | inactive |
| CCCOc1ccc(C2Nc3cccc4cccc(c34)N2)cc1 | inactive |
| Cc1cccc(NC(=O)c2cc3ccccc3c(=O)o2)n1 | inactive |
| O=C(CCSc1nnc(-c2ccncc2)o1)Nc1ccccc1Cl | inactive |
| Cc1ccc(N=Cc2c(O)ccc3ccccc23)cc1F | inactive |
| COC(=O)c1ccccc1NC(=O)CSCC(=O)Nc1ccc(F)cc1 | inactive |
| COc1cccc(/C=N/Nc2nc(N3CCCC3)nc(N3CCCC3)n2)c1O | inactive |
| COc1cccc(/C=N/NC(N)=S)c1OS(=O)(=O)c1ccccc1 | inactive |
| O=C(CSc1ncn[nH]1)Nc1cccc2ccccc12 | inactive |
| COc1ccccc1/C=N/NC(=S)Nc1cccnc1 | inactive |
| CONC(=O)c1cc(OCC(F)(F)F)ccc1OCC(F)(F)F | inactive |
| COC(=O)c1cccc(NC(=S)NCCC2=CCCCC2)c1 | inactive |
| O=C(NCC1COc2ccccc2O1)C1CCC(CNc2c(N3CCCCC3)c(=O)c2=O)CC1 (configuration not stated) | inactive |
| Cc1ccc(-n2ncc(-c3nnc(SCC(=O)NC4CCCC4)o3)c2N)cc1C | inactive |
| COc1cc(C(F)(F)F)nc2ccc(C#CCOC(=O)Nc3ccccc3)cc12 | inactive |
| O=C(CN1CCC(O)(c2ccc3c(c2)OCO3)CC1)OC1CCCCC1 | inactive |
| COc1ccc(C(=O)Nc2nc3ccc(OC)cc3s2)cc1 | inactive |
| COc1ccc2nc(NC(=O)c3ccc(Br)s3)sc2c1 | inactive |
| O=C(COC(=O)c1ccc([N+](=O)[O-])s1)NCc1ccc(F)cc1 | inactive |
| CCOc1ccc(NC(=S)Nc2cccnc2)cc1 | inactive |
| Cc1c(C(=O)Nc2cccnc2)oc2ccc(Br)cc12 | inactive |

| Structure (SMILES) | outcome |
| --- | --- |
| COc1cc(NC(=O)C2CCCCC2)c(OC)cc1NC(=O)CN1CCCCC1 | inactive |
| Cc1ccc(S(=O)(=O)NCCCCCC(=O)Nc2nccs2)cc1 | inactive |
| Cc1nnc(SCc2ccc(C(=O)Nc3cc(Cl)ccc3C)cc2)s1 | inactive |
| COc1ccc(C(=O)Nc2ccc(C(=O)OCC(=O)c3ccccc3)cc2)cc1 | inactive |
| CCc1ccc2nc(/N=C(\N)NC(=O)c3ccccc3)nc(C)c2c1 | inactive |
| O=S1(=O)CCO[C@H]2Cc3ccccc3[C@H]2N1Cc1ccc(Cl)cc1 | inactive |
| Cc1ccc(SCCNC(=O)c2ccc(C)c([N+](=O)[O-])c2)cc1 | inactive |
| Cc1ccc(NC(=O)O/N=C/c2c(C)nn(C(C)(C)C)c2C)cc1Cl | inactive |
| COc1ccc(-c2csc(NC(=O)c3c(C)noc3C)n2)cc1 | inactive |
| O=C1CCNc2c(Cl)cccc21 | inactive |
| Cc1ccc(NC(=O)CSc2nnc([C@@H]3CCCN3C(=O)OC(C)(C)C)o2)c(C)c1 | inactive |
| CCCCCNCc1cccc(Br)c1 | inactive |
| O=C1C2CCN(CC2)C1Cc1ccc(OCCOc2ccccc2)cc1 (configuration not stated) | inactive |
| Nc1ccc(C(=O)O)c(O)c1 | inactive |
| COc1ccc(C(=O)NC(=S)Nc2ccc(S(=O)(=O)Nc3cc(C)on3)cc2)cc1OC | inactive |
| Cc1nn(C)c(C(=O)NC(=S)Nc2ccccc2Br)c1Cl | inactive |
| Cc1cc(C(=O)Nc2nnc(-c3ccccc3)s2)no1 | inactive |
| Cc1ccc(NC(=O)CCS(=O)(=O)c2cccc3nonc23)cc1 | inactive |
| CC(=O)c1c(C)[nH]c(C(=O)OCC(=O)Nc2nnc(-c3ccccc3)o2)c1C | inactive |
| CCOc1ccc(-c2nnc(-c3cccs3)o2)cc1OCC | inactive |
| O=C(Nc1ccc(F)cc1)c1sc2cc(C(F)(F)F)cnc2c1-c1cccs1 | inactive |
